Source: PubChem BioAssay
Values without a mark were called inactive. How the calls were made is not given here. Peptide text beside a SMILES is read from it. * marks the point of attachment. CH2Cl = ClC*

Assay: chitosan synthesis blockers in C. neoformans – flow cytometry, Cibacron Brilliant Red staining (AID 1347148);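 further: compound exposure lasted three days at 37 degrees C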
Details: Cryptococcus neoformans chitosan, active compounds read low; at 10 µM unless noted

Structure (SMILES)	fold fluorescence
C=C1[C@@H](C)[C@H]2[C@H](Cc3ccccc3)NC(=O)[C@]23OC(=O)/C=C/[C@H](O)CCC[C@@H](C)C/C=C/[C@H]3[C@@H]1O	6.64 [at 104.2 µM]
Clc1ccc(C2CC3CCC2N3)cn1 (stereo unspecified)	4.32 [at 239.6 µM]
COC(C/C=C/C=C/CC/C=C\CC(C)/C=C\C(=C/C(=O)O)CC(=O)O)/C(C)=C\C=C(/C)C(=O)O (stereo unspecified)	5.28 [at 10.3 µM]
COC[C@H]1OC(=O)c2coc3c2[C@@]1(C)C1=C(C3=O)[C@@H]2CCC(=O)[C@@]2(C)C[C@H]1OC(C)=O	5.16 [at 116.7 µM]
C[C@H](N)C(=O)N[C@@H](C)C(=O)N[C@@H](Cc1ccccc1)C(=O)CCl (H-Ala-Ala-Phe-CH2Cl)	4.89 [at 147.1 µM]
CO/C1=C\C(C)=C\[C@@H](C)[C@@H](O)[C@@H](C)C/C(C)=C/C=C/[C@H](OC)[C@@H]([C@@H](C)[C@@H](O)[C@H](C)[C@@]2(O)C[C@@H](O)[C@H](C)[C@@H](C(C)C)O2)OC1=O	11.4 [at 8 µM]
CCCCC/C=C\C/C=C\C/C=C\C/C=C\CCCC(=O)NCc1ccc(O)c(OC)c1	5.97 [at 113.7 µM]
CCCCC/C=C\C/C=C\C/C=C\C/C=C\CCCC(=O)N[C@@H](C)CO	6.15
N#CC(C#N)=NNc1ccc(OC(F)(F)F)cc1	9.07 [at 196.7 µM]
CO[C@@H]1C[C@@H](C[C@H]2CC[C@H](C)[C@H]([C@@H](C)C(=O)O)O2)O[C@]2(O[C@](C)([C@H]3CC[C@@](C)([C@@H]4O[C@@H]([C@H]5O[C@@](O)(CO)[C@H](C)C[C@@H]5C)C[C@@H]4C)O3)C[C@H]2C)[C@@H]1C	5.68 [at 69 µM]
CCOC(=O)CN1C(=O)CC(C[C@@H](O)C2C[C@@H](C)C[C@H](C)C2=O)CC1=O (stereo partly specified)	10.9 [at 136.1 µM]
